Where “and” joins values, the source holds several entries; their conditions need not be identical. Equal entries are not always repeated. Results filed as inconclusive are left out. Calls of active or inactive are those of the source. The call rests on the fitted dose curve; in most records, active means well fitted curve in the direction sought with a large enough effect; inconclusive means small, poorly fitted or top-dose-only effect, or another doubt; inactive means no such curve, though single readings can be large; an effect the other way counts as inactive or inconclusive.
Legend:
MKL-1 = assay: qHTS assay to identify novel small-molecules to repurpose for Merkel cell carcinoma treatment (AID 1296009); settings: MCC and control cell lines, CellTiter-Glo viability, 72 h; series mostly up to 46 µM; further: nearly all actives have a fitted effect of over 60% in size
Outline: (§1)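 Viability readout: ATP luminescence (CellTiter-Glo) after 72 hr drug exposure at 37 degree celsius. Dose-response format was 8 points for NPC and 11 points for MIPE; data normalized to in-plate controls.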

MKL-2 = assay: as above; settings: MCC and control cell lines, CellTiter-Glo viability, 72 h; series mostly up to 46 µM
Outline: as §1

UISO = assay: as above; settings: MCC and control cell lines, CellTiter-Glo viability, 72 h; series mostly up to 46 µM
Outline: as §1

WaGa = assay: as above; settings: MCC and control cell lines, CellTiter-Glo viability, 72 h; series mostly up to 46 µM
Outline: as §1

C33A = assay: Primary qHTS to identify gynecologic anti-cancer compounds using libraries of approved drugs and bioactive compounds (AID 1345084); settings: Gynecologic cancer cell panel viability, ATPlite luminescence, 48 h; series mostly up to 57.5 µM; further: nearly all actives have a fitted effect of over 55% in size
Outline: (§2)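 Cell viability after 48 h drug treatment, ATPlite luminescence readout; five doses.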

CAOV3 = assay: as above; settings: Gynecologic cancer cell panel viability, ATPlite luminescence, 48 h; series mostly up to 57.5 µM
Outline: as §2

CASKI = assay: as above; settings: Gynecologic cancer cell panel viability, ATPlite luminescence, 48 h; series mostly up to 57.5 µM
Outline: as §2

Es-2 = assay: as above; settings: Gynecologic cancer cell panel viability, ATPlite luminescence, 48 h; series mostly up to 57.5 µM
Outline: as §2

HeLa = assay: as above; settings: Gynecologic cancer cell panel viability, ATPlite luminescence, 48 h; series mostly up to 57.5 µM
Outline: as §2

Hek293T = assay: as above; settings: Gynecologic cancer cell panel viability, ATPlite luminescence, 48 h, control line for the selectivity index; series mostly up to 57.5 µM
Outline: as §2

JEG-3 = assay: as above; settings: Gynecologic cancer cell panel viability, ATPlite luminescence, 48 h; series mostly up to 57.5 µM
Outline: as §2

OV90 = assay: as above; settings: Gynecologic cancer cell panel viability, ATPlite luminescence, 48 h; series mostly up to 57.5 µM
Outline: as §2

PA-1 = assay: as above; settings: Gynecologic cancer cell panel viability, ATPlite luminescence, 48 h; series mostly up to 57.5 µM
Outline: as §2

SKOV3 = assay: as above; settings: Gynecologic cancer cell panel viability, ATPlite luminescence, 48 h; series mostly up to 57.5 µM
Outline: as §2

Tov-21-G = assay: as above; settings: Gynecologic cancer cell panel viability, ATPlite luminescence, 48 h; series mostly up to 57.5 µM
Outline: as §2

Tov112D = assay: as above; settings: Gynecologic cancer cell panel viability, ATPlite luminescence, 48 h; series mostly up to 57.5 µM
Outline: as §2

[1] = Drug repurposing screens with cells derived from glioblastoma tumor samples (AID 1345199); settings: GBM patient neurospheres viability, ATP luminescence, 48 h; further: nearly all actives have a fitted effect of over 40% in size; on activity, negative = cell killing: on the % scale 0 is the no-effect control and ±100 the full control effect
Outline: (§3)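 Primary testing used CD133+ neurospheres from four GBM patients, seven concentrations, 48 h exposure and ATP-based viability; confirmation added three slower-growing patient lines.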

astro = assay: as above; settings: viability, ATP luminescence, 48 h; series mostly up to 45.9 µM
Outline: as §3

[2] = qHTS assay to identify inhibitors of the type 1 interferon - major histocompatibility complex class I in skeletal muscle: Counter screen cell viability and HiBit confirmation (AID 1347412); settings: iHSKM muscle cells + IFN-b, HiBiT or CellTiter-Glo, 24 h; further: nearly all actives have a fitted effect of over 60% in size
Outline: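 CRISPR HLA-B*08:01-HiBit immortalized human myoblasts (C25cl48) stimulated with 4 ng/ml IFN-beta and compounds (12-point 1:3, top 46 uM final) for 24 h at 37 C. Duplicate plates read by HiBit lytic luminescence or CellTiter Glo ATP.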

NIH3T3 = assay: qHTS assay to identify novel small-molecules to repurpose for Merkel cell carcinoma treatment (AID 1296009); settings: MCC and control cell lines, CellTiter-Glo viability, 72 h; at 44.8 µM (top of the series) unless noted; further: nearly all actives have a fitted effect of over 60% in size
Outline: as §1

[3] = at 45.9 µM (top of the series), tumour line B
[4] = at 45.9 µM (top of the series), tumour line D
[5] = at 46.1 µM (top of the series), tumour line C
[6] = at 20 µM (top of the series), tumour line C
[7] = at 21.2 µM (top of the series), tumour line B
[8] = at 21.2 µM (top of the series), tumour line D
[9] = at 21.3 µM (top of the series), tumour line A
[10] = at 46 µM (top of the series), tumour line A
Potency means the concentration at half of the fitted maximal effect.

Cc1ccc2c(n1)Oc1ccc(C(C)C(=O)OCC(=O)N(C)C)cc1C2 (configuration not stated)
inactive: Potency (MKL-1) | Potency (MKL-2) | Potency (UISO) | Potency (WaGa) | Potency (C33A) | Potency (CAOV3) | Potency (CASKI) | Potency (Es-2) | Potency (HeLa) | Potency (Hek293T) | Potency (JEG-3) | Potency (OV90) | Potency (PA-1) | Potency (SKOV3) | Potency (Tov-21-G) | Potency (Tov112D) | activity, negative = cell killing [1, 3] -2.21% and -4.54% | activity, negative = cell killing [1, 4] -24.2% and -10.3% | activity, negative = cell killing [1, 5] -14.5% and 2.44% | Potency (astro)

Cc1ccc(C(=O)c2ccc(CC(=O)O)n2C)cc1
inactive: Potency (MKL-1) | Potency (MKL-2) | Potency (UISO) | Potency (WaGa) | Potency (C33A) | Potency (CAOV3) | Potency (CASKI) | Potency (Es-2) | Potency (HeLa) | Potency (Hek293T) | Potency (JEG-3) | Potency (OV90) | Potency (PA-1) | Potency (SKOV3) | Potency (Tov-21-G) | Potency (Tov112D) | activity, negative = cell killing [1, 6] -5.11% | activity, negative = cell killing [1, 7] -9.02% | activity, negative = cell killing [1, 8] -3.08% | activity, negative = cell killing [1, 9] -10.3% | Potency (astro)

CC(=O)SCC(CC(=O)c1ccc(C)cc1)C(=O)O (configuration not stated)
inactive: Potency (MKL-1) | Potency (MKL-2) | Potency (UISO) | Potency (WaGa) | Potency (C33A) | Potency (CAOV3) | Potency (Es-2) | Potency (HeLa) | Potency (Hek293T) | Potency (JEG-3) | Potency (OV90) | Potency (Tov-21-G) | Potency (Tov112D) | activity, negative = cell killing [1, 3] -14.9% | activity, negative = cell killing [1, 4] -21.8% | activity, negative = cell killing [1, 5] 1.92% | Potency (astro)

Cc1c(Nc2ncccc2C(=O)O)cccc1C(F)(F)F
inactive: Potency (MKL-1) | Potency (MKL-2) | Potency (UISO) | Potency (WaGa) | Potency (C33A) | Potency (CAOV3) | Potency (CASKI) | Potency (Es-2) | Potency (HeLa) | Potency (Hek293T) | Potency (JEG-3) | Potency (OV90) | Potency (PA-1) | Potency (SKOV3) | Potency (Tov-21-G) | Potency (Tov112D) | activity, negative = cell killing [1, 6] -8.1% | activity, negative = cell killing [1, 7] -18.2% | activity, negative = cell killing [1, 8] -22.5%

c1ccc2sc(SN3CCOCC3)nc2c1
inactive: Potency (MKL-1) | Potency (MKL-2) | Potency (UISO) | Potency (WaGa) | Potency (C33A) | Potency (CAOV3) | Potency (CASKI) | Potency (Es-2) | Potency (HeLa) | Potency (Hek293T) | Potency (JEG-3) | Potency (OV90) | Potency (PA-1) | Potency (Tov-21-G) | Potency (Tov112D) | activity, negative = cell killing [1, 3] -16.5% | activity, negative = cell killing [1, 4] -19.8% | activity, negative = cell killing [1, 5] -23.9% | Potency (astro)

Clc1ccccc1-c1nc(-c2ccncc2)no1
active: Potency (HeLa) 28.2 µM | Potency (SKOV3) 22.4 µM
inactive: Potency (MKL-1) | Potency (MKL-2) | Potency (UISO) | Potency (WaGa) | Potency (C33A) | Potency (CAOV3)

O=C(O)Cc1ccc(-c2ccccc2)cc1
inactive: Potency (MKL-1) | Potency (MKL-2) | Potency (UISO) | Potency (WaGa) | Potency (C33A) | Potency (CAOV3) | Potency (CASKI) | Potency (Es-2) | Potency (HeLa) | Potency (Hek293T) | Potency (JEG-3) | Potency (OV90) | Potency (PA-1) | Potency (SKOV3) | Potency (Tov-21-G) | Potency (Tov112D) | activity, negative = cell killing [1, 6] 2.3% | activity, negative = cell killing [1, 7] -5.31% | activity, negative = cell killing [1, 8] -13.6% | activity, negative = cell killing [1, 9] -23.3% | Potency (astro)

[O-][n+]1ccccc1SSc1cccc[n+]1[O-]
active: Potency (MKL-1) 0.231 µM | Potency (MKL-2) 0.58 µM | Potency (UISO) 0.092 µM | Potency (WaGa) 0.517 µM | Potency (C33A) 1.12 µM | Potency (CAOV3) 2.82 µM | Potency (CASKI) 2.51 µM | Potency (Es-2) 1 µM | Potency (Hek293T) 0.501 µM | Potency (JEG-3) 2 µM | Potency (OV90) 1.78 µM | Potency (PA-1) 1.26 µM | Potency (SKOV3) 0.794 µM | Potency (Tov-21-G) 1.41 µM | Potency (Tov112D) 2.82 µM | Potency ([1]; tumour line A) 7.08 µM | Potency ([1]; tumour line B) 15.8 µM | Potency ([1]; tumour line D) 7.08 µM | Potency ([2]; HiBiT) 0.496 µM | Potency ([2]; Viability) 0.991 µM
inactive: Potency (HeLa) | activity, negative = cell killing [1, 5] -16.3%

CCCCCCCCCCCCCCCCCC(=O)O
inactive: Potency (MKL-1) | Potency (MKL-2) | Potency (UISO) | Potency (WaGa) | Potency (C33A) | Potency (CAOV3) | Potency (CASKI) | Potency (Es-2) | Potency (HeLa) | Potency (Hek293T) | Potency (JEG-3) | Potency (OV90) | Potency (PA-1) | Potency (SKOV3) | Potency (Tov-21-G) | Potency (Tov112D) | activity, negative = cell killing [1, 3] -6.65% | activity, negative = cell killing [1, 4] -11.1% | activity, negative = cell killing [1, 10] -19.5% | activity, negative = cell killing [1, 5] -22.7% | Potency (astro)

O=C(OCc1ccccc1)c1ccccc1
inactive: Potency (MKL-1) | Potency (MKL-2) | Potency (UISO) | Potency (WaGa) | Potency (C33A) | Potency (CAOV3) | Potency (CASKI) | Potency (Es-2) | Potency (HeLa) | Potency (Hek293T) | Potency (JEG-3) | Potency (OV90) | Potency (PA-1) | Potency (SKOV3) | Potency (Tov-21-G) | Potency (Tov112D) | activity, negative = cell killing [1, 3] -4.23% | activity, negative = cell killing [1, 4] -19% | activity, negative = cell killing [1, 10] -13.2% | activity, negative = cell killing [1, 5] -10.1% | Potency (astro)

CCCCCCCCCCCCCCCC(=O)OC(C)C
inactive: Potency (MKL-1) | Potency (MKL-2) | outcome (NIH3T3) | Potency (UISO) | Potency (WaGa) | Potency (C33A) | Potency (CASKI) | Potency (Es-2) | Potency (HeLa) | Potency (Hek293T) | Potency (JEG-3) | Potency (OV90) | Potency (PA-1) | Potency (SKOV3) | Potency (Tov-21-G) | Potency (Tov112D) | activity, negative = cell killing [1, 3] -2.41% | activity, negative = cell killing [1, 4] -2.14% | activity, negative = cell killing [1, 10] -26.7% | activity, negative = cell killing [1, 5] 4.29% | Potency (astro)

O=C(O)Cc1ccc2c(c1)C(=O)c1ccccc1CO2
inactive: Potency (MKL-1) | Potency (MKL-2) | outcome (NIH3T3) | Potency (UISO) | Potency (WaGa) | Potency (C33A) | Potency (CAOV3) | Potency (CASKI) | Potency (Es-2) | Potency (HeLa) | Potency (Hek293T) | Potency (JEG-3) | Potency (OV90) | Potency (PA-1) | Potency (SKOV3) | Potency (Tov-21-G) | Potency (Tov112D)
